The panel holds about 79,000 compounds, 15% with a hit somewhere; the sample as a whole holds those more often. Unmarked numbers belong to inactive results. Rule as the data show it: active = growth inhibition above about 70%; inactive = the rest.
Experiment: NCI Yeast Anticancer Drug Screen. Data for the mec2-1 strain (AID 157)
Details: S. cerevisiae mec2-1 strain, at 50.0 µM, hits give high values
Outline: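 Growth inhibition is read against vehicle-treated controls after compound exposure of the mec2-1 yeast strain, which is defective in DNA damage repair or cell cycle control.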

Structure (SMILES)	growth inhibition
CC(CCC(=O)O)(CCC(=O)O)[N+](=O)[O-]	-1.1%
CC(c1ccc([N+](=O)[O-])cc1)n1cnc2c(N(CCO)CCO)ncnc21 (stereo not given)	-1.15%
C=CCC12CCC(=O)[C@@]1(C)CC=C(O)C2=O (stereo not given in full)	-2.8%
C=C(C)C1CCC2(C=O)CCC3(C)C(CCC4C5(C)CCC(O)C(C)(C)C5CCC43C)C12 (stereo not given)	37%
Cc1cccc(Cl)c1NC1=NCCN1C(=O)CC(=O)c1ccccc1	-9.2%
CC(=O)NCCc1[nH]cnc1N=Nc1ccc(Br)cc1	39.4%
CN(C)c1nc2ccc(Cl)cc2c(=O)[nH]1	4.55%
C/C=C1\CN2CCc3c([nH]c4ccccc34)C2C=C1CCO (stereo not given)	-34.4%
COc1ccccc1C(=O)C(CN(C)C)CN(C)C	-19.2%
Cc1ccc(NC(=O)C(=O)C(C(=O)c2ccc3ccccc3c2)C2OC(=O)c3ccccc32)c(C)c1 (stereo not given)	26.6%
COC(=O)c1ccc(CS(=O)(=O)c2ccccc2)cc1	-6.3%
NNS(=O)(=O)c1cccc(S(=O)(=O)NN)c1	12.3%
COc1ccc(/C=C/C(=O)C(C)(C)CN(C)CCN(C)C)cc1	-7.25%
N#CC(C#N)=C(N)/C(C#N)=C/c1ccc(O)c(O)c1	-4.9%
O=C(Cc1ccccc1)NNC(=O)Nc1ccccc1	-3.6%
CN(C)Cc1cc(C(=O)O)ccc1O	13.1%
Cc1cc(C)c2ccc(NN=O)nc2n1	9.75%
BrC/C(=N\N1CCCCC1)c1ccc(Br)cc1	-7.95%
CC1CN(CC2COc3ccccc3O2)C(C)CN1 (stereo not given)	17.4%
O=C([O-])C(=O)[N-]CCC[N-]C(=O)C(=O)[N-]CCC[N-]C(=O)C(=O)[O-].[Cu+2].[Cu+2].[Na+]	-13.6%

Structure (SMILES)	growth inhibition
CC(C)(C)N=Cc1ccccc1[O-].CC(C)(C)N=Cc1ccccc1[O-].[Co+2]	7.9%
CN(C)c1ccc(/C=C/c2ccccc2)cc1	-6.15%
COc1cc2c(cc1OC)C(=O)/C(=C/c1ccccc1)CC2	-6.45%
O=C(O)c1cccc(O)c1C(=O)O	-3.4%
CCOC(=O)/C=C/CC1CCNC1 (stereo not given)	-2.6%
COc1ccc(C2=C/C(=C/c3ccc(N(CCC#N)CCC#N)cc3)C(=O)O2)cc1	-6.2%
O=C(Cl)c1ccc2c(c1)C(=O)NC2=O	-12.1%
COc1cc(C(=O)NC2CCc3cc(OC)c(OC)c(OC)c3-c3ccc(OC)c(=O)cc32)cc(OC)c1OC (stereo not given)	-9.65%
CCCCCCC(/C=N\N=C\c1ccco1)=C\c1ccccc1	6.15%
NC(=O)c1ncn(C2OC(CO)C(O)C2O)c1NC=O (stereo not given)	-3.9%
COC(=O)C1CCC(C(=O)OC)CC1 (stereo not given)	-22.6%
CCN(CC)CCN(C)c1ccccc1	4.35%
CCc1nc2ccccc2cc1C	-4.55%
CCOC(OC(C)=O)[C@@H]1C=C[C@H](C)N(c2ccc([N+](=O)[O-])cc2)O1 (stereo not given in full)	13.9%
COc1cc(NCC(C#N)C#N)ccc1N=Nc1ccc([N+](=O)[O-])cc1	26.4%
NC(N)=NS(=O)(=O)c1ccc(Nc2c3ccccc3nc3c(C(=O)N4CCN(CCO)CC4)cccc23)cc1	-7.8%
O=C(O)c1c2ccccc2nc2c1sc1ccccc12	-8%
COc1ccc(C2Cc3cc(OC)c(OC)cc3C(c3ccccc3)N2)cc1OC (stereo not given)	18.7%
OC(c1nc2ccccc2s1)(C(F)(F)F)C(F)(F)F	-20.1%
Cc1ccc(C2OC(N)=C(O)C2=O)cc1 (stereo not given)	10.2%

Experiment: NCI Yeast Anticancer Drug Screen. Data for the sgs1 mgt1 strain (AID 161);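 also: 0% = growth of cultures given vehicle only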
Details: S. cerevisiae sgs1 mgt1 strain, at 50.0 µM, hits give high values
Outline: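 Yeast cells carrying a defined DNA-repair defect were exposed to test compounds. Growth inhibition was measured relative to vehicle-treated controls.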

Structure (SMILES)	growth inhibition
CC(CCC(=O)O)(CCC(=O)O)[N+](=O)[O-]	12.2%
CC(c1ccc([N+](=O)[O-])cc1)n1cnc2c(N(CCO)CCO)ncnc21 (stereo not given)	-13.7%
C=CCC12CCC(=O)[C@@]1(C)CC=C(O)C2=O (stereo not given in full)	17.2%
C=C(C)C1CCC2(C=O)CCC3(C)C(CCC4C5(C)CCC(O)C(C)(C)C5CCC43C)C12 (stereo not given)	25.1%
Cc1cccc(Cl)c1NC1=NCCN1C(=O)CC(=O)c1ccccc1	1.1%
CC(=O)NCCc1[nH]cnc1N=Nc1ccc(Br)cc1	14.7%
CN(C)c1nc2ccc(Cl)cc2c(=O)[nH]1	-14%
C/C=C1\CN2CCc3c([nH]c4ccccc34)C2C=C1CCO (stereo not given)	-26.4%
COc1ccccc1C(=O)C(CN(C)C)CN(C)C	6.65%
Cc1ccc(NC(=O)C(=O)C(C(=O)c2ccc3ccccc3c2)C2OC(=O)c3ccccc32)c(C)c1 (stereo not given)	32.9%
COC(=O)c1ccc(CS(=O)(=O)c2ccccc2)cc1	4.6%
NNS(=O)(=O)c1cccc(S(=O)(=O)NN)c1	-3.2%
COc1ccc(/C=C/C(=O)C(C)(C)CN(C)CCN(C)C)cc1	-23.9%
N#CC(C#N)=C(N)/C(C#N)=C/c1ccc(O)c(O)c1	-5.25%
O=C(Cc1ccccc1)NNC(=O)Nc1ccccc1	9.4%
CN(C)Cc1cc(C(=O)O)ccc1O	9.45%
Cc1cc(C)c2ccc(NN=O)nc2n1	18.9%
BrC/C(=N\N1CCCCC1)c1ccc(Br)cc1	-8.05%
CC1CN(CC2COc3ccccc3O2)C(C)CN1 (stereo not given)	57.2%
O=C([O-])C(=O)[N-]CCC[N-]C(=O)C(=O)[N-]CCC[N-]C(=O)C(=O)[O-].[Cu+2].[Cu+2].[Na+]	4.35%

Structure (SMILES)	growth inhibition
CC(C)(C)N=Cc1ccccc1[O-].CC(C)(C)N=Cc1ccccc1[O-].[Co+2]	-14.5%
CN(C)c1ccc(/C=C/c2ccccc2)cc1	-8.95%
COc1cc2c(cc1OC)C(=O)/C(=C/c1ccccc1)CC2	12.2%
O=C(O)c1cccc(O)c1C(=O)O	21.9%
CCOC(=O)/C=C/CC1CCNC1 (stereo not given)	-13.4%
COc1ccc(C2=C/C(=C/c3ccc(N(CCC#N)CCC#N)cc3)C(=O)O2)cc1	-16.4%
O=C(Cl)c1ccc2c(c1)C(=O)NC2=O	-19.4%
COc1cc(C(=O)NC2CCc3cc(OC)c(OC)c(OC)c3-c3ccc(OC)c(=O)cc32)cc(OC)c1OC (stereo not given)	3%
CCCCCCC(/C=N\N=C\c1ccco1)=C\c1ccccc1	1.25%
NC(=O)c1ncn(C2OC(CO)C(O)C2O)c1NC=O (stereo not given)	-2.25%
COC(=O)C1CCC(C(=O)OC)CC1 (stereo not given)	-2.3%
CCN(CC)CCN(C)c1ccccc1	-2.05%
CCc1nc2ccccc2cc1C	3.5%
CCOC(OC(C)=O)[C@@H]1C=C[C@H](C)N(c2ccc([N+](=O)[O-])cc2)O1 (stereo not given in full)	39.5%
COc1cc(NCC(C#N)C#N)ccc1N=Nc1ccc([N+](=O)[O-])cc1	10.5%
NC(N)=NS(=O)(=O)c1ccc(Nc2c3ccccc3nc3c(C(=O)N4CCN(CCO)CC4)cccc23)cc1	2.95%
O=C(O)c1c2ccccc2nc2c1sc1ccccc12	-3.05%
COc1ccc(C2Cc3cc(OC)c(OC)cc3C(c3ccccc3)N2)cc1OC (stereo not given)	16.7%
OC(c1nc2ccccc2s1)(C(F)(F)F)C(F)(F)F	-9.5%
Cc1ccc(C2OC(N)=C(O)C2=O)cc1 (stereo not given)	-4%
